Screens deposited in PubChem BioAssay by National Center for Advancing Translational Sciences (NCATS).
RXFP1 ag: activates the human relaxin receptor RXFP1; Q9HBX9; HEK293T-RXFP1 cAMP TR-FRET, 30 min; response scale: percent of porcine relaxin response, buffer zero; Potency, µM (top dose mostly 57.5 µM), without a hit: top-dose activation, hits mostly activators; actives 0.3% (n = 370,000); AID 2676; note: potency is the fitted concentration of half-maximal effect; % is set by controls: 0 for no effect and ±100 for the full control effect; nearly all actives have a fitted effect of over 60% in size
Target sequence (Q9HBX9 whole entry, looked up): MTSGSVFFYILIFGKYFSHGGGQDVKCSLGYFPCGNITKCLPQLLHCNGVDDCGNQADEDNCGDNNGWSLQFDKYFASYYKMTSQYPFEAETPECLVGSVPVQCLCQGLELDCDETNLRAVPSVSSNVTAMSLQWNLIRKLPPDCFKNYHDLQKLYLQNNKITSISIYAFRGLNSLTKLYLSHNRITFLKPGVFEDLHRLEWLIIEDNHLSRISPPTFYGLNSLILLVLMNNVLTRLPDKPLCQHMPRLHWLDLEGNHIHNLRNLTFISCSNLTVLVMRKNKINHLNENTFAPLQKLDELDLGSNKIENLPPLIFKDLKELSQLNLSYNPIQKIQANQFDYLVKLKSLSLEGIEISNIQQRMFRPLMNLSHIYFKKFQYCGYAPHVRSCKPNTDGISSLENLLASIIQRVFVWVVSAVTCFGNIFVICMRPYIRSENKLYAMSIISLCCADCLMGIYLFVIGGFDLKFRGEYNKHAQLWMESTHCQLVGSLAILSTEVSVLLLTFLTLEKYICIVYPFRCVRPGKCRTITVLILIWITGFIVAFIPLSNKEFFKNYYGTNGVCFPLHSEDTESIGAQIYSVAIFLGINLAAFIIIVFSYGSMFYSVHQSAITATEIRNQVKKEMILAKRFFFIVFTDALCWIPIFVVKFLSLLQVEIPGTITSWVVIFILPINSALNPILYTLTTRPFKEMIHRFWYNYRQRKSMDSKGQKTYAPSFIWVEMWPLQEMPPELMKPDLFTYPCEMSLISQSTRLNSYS
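cAMP rise read by TR-FRET after 30 min, 37C compound exposure (up to 58 uM) in RXFP1-transfected HEK293 cells with Ro 20174 present. EC50 from Hill-equation fits, with 29 nM porcine relaxin as 100% and buffer as basal.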
gsp agonist: activates gsp, the McCune-Albright syndrome mutation. gsp mutant cells, cAMP HTRF, 30 min. Potency, µM (highest dose often 76.9 µM), for inactives: top-dose activation (cAMP increase), usual class: activators. actives 0.13% (n = 340,000); active = well fitted activation curve with a large enough effect; inconclusive = small, poorly fitted or top-dose-only effect, or another doubt; inactive = no such curve, though single readings can be large or run the other way; cell line not stated here;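 note: phosphodiesterase inhibitor Ro 20-1724 added with compounds to block cAMP breakdown; potency is the fitted concentration of half-maximal effect; nearly all actives have a fitted effect of over 60% in size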
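Cells stably selected in G418 were plated at 2000/well, grown 16-24 hr, then given compounds in DMSO with the PDE inhibitor […] (300 uM solution added) for 30 min at 37C; cAMP was read by HTRF.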
Tb PFK inh: blocks T. brucei phosphofructokinase; actives 0.17% (n = 330,000); T. brucei PFK, ADP-Glo luminescence; O15648; Potency, µM (doses to about 57.5 µM), without a hit: at the top dose activity, negative = inhibition, hits mostly inhibitors;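 note: potency is the fitted concentration of half-maximal effect; 0% = uninhibited 1x PFK enzyme wells and -100% = no-enzyme wells; nearly all actives have a fitted effect of over 60% in size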
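In TEA buffer at pH 8.0 with 5 mM MgCl2, enzyme (1.25 nM) converted F6P (0.5 mM) and ATP (0.1 mM) for 45 min at room temperature. ADP product was read by luciferase luminescence.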
gsp antag: antagonists of gsp mutant (McCune-Albright syndrome) | gsp-mutant cells, cAMP HTRF, 30 min | Potency, µM (series often up to 76.9 µM), for the others: top-dose activity change, negative = inhibition, hits mostly inhibitors | actives 0.4% (n = 340,000); calls by dose curve; cell line not stated here;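 note: intracellular cAMP measured with PDE inhibitor Ro 20-1724 present during compound exposure; potency is the fitted concentration of half-maximal effect; % is set by controls: 0 for no effect and ±100 for the full control effect; nearly all actives have a fitted effect of over 65% in size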
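HTRF cAMP measurement after 30 min RT detection following 30 min, 37C compound treatment alongside […] (added as 300 uM solution) in G418-selected cells seeded at 2000/well and grown 16–24 h.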
RXFP1 antagonist: RXFP1 (human) relaxin receptor antagonism | Q9HBX9 | HEK293-RXFP1, relaxin-stimulated cAMP HTRF, 30 min; active compounds read low | activity change, negative = inhibition, % at 57.5 µM | actives 0.59% (n = 350,000) | AID 1259400;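 active = activity change of -60% or lower, but not beyond a set lower limit; inconclusive = change between -60% and -40%, or beyond the set limit; inactive = change above -40%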; note: % is set by controls: 0 for no effect and ±100 for the full control effect
p53 reactivator: mutant p53 re-activation in reporter cells; H1299 p53-A138V BP100-luciferase reporter, luminescence, 24 h; Potency, µM (top dose mostly 92.2 µM), without a hit: at the top dose activity change, positive = activation, hits mostly activators; actives 0.063% (n = 320,000); note: potency is the fitted concentration of half-maximal effect; % of control where 0% means no effect; nearly all actives have a fitted effect of over 45% in size
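H1299 (p53-null), stable ts p53-A138V + BP100-Luc; 1000 cells/well, Opti-MEM/10% FBS; cpd 4 pt, 1:5; 24 h, 37 deg C, 5% CO2; detection reagent 10 min RT; luminescence.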
An asterisk follows results filed as active; ? = inconclusive; nt = no result shown; ! = a repeat was not active; [ ] = remark or other dose. An excerpt weighted towards active compounds, which were near 1.1% of everything screened. Unless noted, calls come from the whole dose curve; as a rule, active = well fitted curve in the direction sought with a large enough effect; inconclusive = small, poorly fitted or top-dose-only effect, or another doubt; inactive = no such curve, though single readings can be large; an effect the other way counts as inactive or inconclusive.

SMILES	RXFP1 ag	gsp agonist	Tb PFK inh	gsp antag	RXFP1 antagonist	p53 reactivator
Cc1ccc(CCNC(=O)c2ccc(CNS(=O)(=O)c3ccc(F)cc3)cc2)cc1	-1%	nt	nt	nt	-71*	nt
O=C(Nc1ccccc1C(=O)O)c1ccc(NC(=O)c2ccc(Br)o2)cc1	-2%	22%	2%	35µM*	-37	6%
O=C(NCc1ccccc1)c1c[nH]c2cc3c(cc2c1=O)OCCO3	6%	14%	0%	8%	-5	11µM*
CCc1cccc(NC(=O)CCCn2nc(C)c3c(C)n(-c4ccccc4)nc3c2=O)c1	0%	13%	-6%	-13%	-66*	6%
O=C(CSc1nnc(SCc2ccccc2)s1)N/N=C/C=C/c1ccco1	-1%	34%	?	-5%	-11	8%
Cc1ccc(NC(=O)CN(C)S(=O)(=O)c2ccc3[nH]c4c(c3c2)CCCC4)c(Cl)c1	1%	nt	nt	nt	-21	nt
COC(=O)c1ccccc1NC(=O)c1ccccc1OC	0%	-9%	-4%	-11%	-10	0%
O=C(NCC(c1ccco1)N1CCc2ccccc21)C(=O)Nc1ccccc1 (stereo unspecified)	0%	7%[15.4 µM]	6%	2%	-66*	18%
COc1ccc(NC(=O)CN(C)CC(=O)NCC2CCCCC2)cc1	0%	-35%[15.4 µM]	2%	3%	8	-1%
COc1ccc(C(=O)N/C(=C\c2ccco2)C(=O)NCc2ccco2)cc1	0%	?	0%	0%	18	-3%
Cc1cc(C)n(-c2cc(C(C)(C)C)nc3c(-c4ccccc4)cnn23)n1	-1%	7%[15.4 µM]	0%	-27%	-80*	?
Cc1cccc(-c2noc(-c3ccccc3NC(=O)C3CC(=O)N(c4ccccc4C)C3)n2)c1 (stereo unspecified)	-5%	nt	nt	nt	-3	nt
O=C(OCC1OC(n2ccc(=O)[nH]c2=O)C(Cl)C1O)c1ccccc1 (stereo unspecified)	0%	-10%[15.4 µM]	4%	-6%	-12	-2%
N#C/C(=C/c1ccc(N2CCOCC2)o1)C(=O)Nc1ccccc1	1%	-12%[15.4 µM]	1%	?	-7	?
COc1ccccc1CCNc1ncnc2c1nnn2C	5%	nt	nt	nt	2	nt
NC(=O)c1nsc(C(=O)N(CC(=O)NC2CCCC2)c2ccc(F)c(Cl)c2)c1N	1%	-19%	1%	5%	-65*	0%
Cc1ccc2nc(Cl)c(/C=N/NC(=O)c3ccccc3O)cc2c1	1%	-11%	3%	35µM*	-11	13%
CCCCOc1ccc(Br)cc1CSC(=N)N	1%	4%[15.4 µM]	-1%	11%	-71*	-15%
CCOC(=O)c1nnn(-c2nonc2N)c1CN1CCCCCC1	4%	-26%	3%	-4%	-2	3%
COc1cc(-c2n[nH]c(=S)n2-c2ccc(C)cc2)cc(OC)c1OC	-1%	14µM*	0%	-8%	-14	2%
COc1ccc(NC(=O)c2ccc3c(c2)N(Cc2cccc(Cl)c2)C(=O)c2ccccc2S3=O)cc1Cl (stereo unspecified)	0%	nt	nt	nt	-31	nt
Clc1ccccc1OCCN1CCC(Cc2ccccc2)CC1	4%	-31%	0%	14%	-22	0%
O=C(Cn1cnc2nc3c(cc2c1=O)CCCC3)N1CCN(c2cccc(C(F)(F)F)c2)CC1	-2%	nt	nt	nt	-11	nt
Cc1ccc(Cl)cc1N1CCN(C(=O)c2cnc(N3CCOCC3)c3ccccc23)CC1	-1%	nt	nt	nt	-82*	nt
CC(C)(C)OC(=O)N[C@@H](Cc1ccccc1)c1nnc(S(=O)(=O)Cc2ccccc2)o1	0%	nt	0%	nt	nt	-11%
SMILES	RXFP1 ag	gsp agonist	Tb PFK inh	gsp antag	RXFP1 antagonist	p53 reactivator
C=CC[N+]1([C@H]2C[C@H]3[C@@H]4CC[C@H]5C[C@H](OC(C)=O)[C@@H](N6CCCCC6)C[C@]5(C)[C@H]4CC[C@]3(C)[C@H]2OC(=O)CC)CCCCC1	nt	nt	nt	nt	-4	nt
C=CCn1c(-c2ccc(OC)cc2)csc1=Nc1c(C)n(C)n(-c2ccccc2)c1=O	0%	-78%	2%	-10%	-5	-2%
C=C(C)Cn1c(-c2ccncc2)n[nH]c1=S	1%	-19%[15.4 µM]	3%	nt	-67*	-3%
Cc1ccc(C)c(N2CCN(C(=O)C3CCN(S(=O)(=O)c4c(C)noc4C)CC3)CC2)c1	0%	-26%	2%	-30%	1	8%
COc1ccc(-c2nc(NC(=O)c3ccc(OCC(=O)Nc4ccc(F)cc4)c(OC)c3)sc2C)cc1	28µM*	?	0%	47%	-18	1%
CC(C)CN(C(=O)CSc1nncn1-c1ccccc1)c1c(N)n(CC(C)C)c(=O)[nH]c1=O	0%	-17%[15.4 µM]	1%	1%	-60*	2%
CCOC(=O)c1c(C)[nH]c(C(=O)COC(=O)/C=C/c2ccc3c(c2)OCO3)c1C	0%	1%[15.4 µM]	0%	7%	6	5%
CCOc1ccc(CCNC(=O)CCCn2c(=O)c3cccn3c3cccnc32)cc1OCC	?	0%	0%	?	-96*!	1%
COc1ccc(-n2nnnc2C2CCN(S(=O)(=O)c3cccc(Cl)c3C)CC2)cc1	0%	nt	nt	nt	-11	nt
CCN(c1ccc(OC)cc1)S(=O)(=O)c1nnc(NC(=O)c2ccccc2Cl)s1	0%	5%	6%	?	-60*!	4%
O=C(O)c1ccccc1NN=Cc1ccccc1	nt	28%	nt	25µM*	?	nt
Cc1ccc(CNC(=O)CN(C)S(=O)(=O)c2ccc3c(c2)n(C)c(=O)c(=O)n3C)cc1	10%	18%	-2%	-3%	-68*	3%
COc1ccc(CCNC(=O)c2cc(S(=O)(=O)N3CCC4(CC3)OCCO4)ccc2F)cc1OC	-2%	?	-2%	11µM*	-23	-4%
O=C(Nc1ccc([N+](=O)[O-])cc1)Nc1ccc(OC(F)F)c(Cl)c1	1%	-26%	-4%	40µM*	?	-4%
